Here are results for seven compounds from PubChem BioAssay.

The source made the active and inactive calls.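 Rule for the calls, unless noted: active = superoxide response below 65% of plate, a cut near 3 SD across the whole screen; inactive = the rest.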

The nature of assay [1]: inhibitors of CD8+ T cell-vesicle binding, pilot screen, LFA-1/ICAM-1 modulator project, MLPCN validation set, flow cytometry (AID 2523;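 active = response below a set limit, under 55% cells CD8-positive and vesicle-bound, and CD8 cells' 90th-percentile brightness under 279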;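 for vesicle binding response: mean PE anti-B7-1 fluorescence of CD8+ cells relative to row control; 100% = QL9-loaded vesicles with DMSO vehicle in the same plate row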). The conditions noted are these: 2C mouse CD8+ T cells, at 7 µM, stronger effect = lower value; double positive events: measured here: CD8+/vesicle+ event percentage. In general terms: In flow cytometry, cells or beads pass a laser one at a time.
For assay [2], the target named is Integrin beta-1 (Homo sapiens) + Integrin alpha-4 (Homo sapiens) (UniProt P13612+P05556). Kind of assay: inhibition of HUTS-21 binding to VLA-4, pilot screen, VLA-4 allosteric modulator project, U937 cells, HUTS-21 mAb, flow cytometry, validation set (AID 2674;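 active = inhibition above 50%, about 3 SD of the validation set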;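 note: antibody binding induced by the VLA-4 ligand LDV present at three times its Kd; 0% = LDV ligand with antibody and no compound and 100% = antibody without LDV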). The conditions noted are these: HUTS-21 LIBS mAb binding, at 6.7 µM, stronger effect = higher value, binding induced by LDV ligand.

Assay [3] is described as follows: superoxide lowering in aged yeast cells, pilot screen, validation compound set (AID 2706).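 Note: yeast exposed to compound for one week at 30 degrees C before staining; 100% = mean of all compound wells on the same plate.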 The conditions noted are these: S. cerevisiae aging, superoxide DHE fluorescence; at 10 µM, stronger effect = lower value.
For assay [4], the target named is Beta-adrenergic receptor kinase 1 (Homo sapiens) (UniProt P25098). The assay can be described thus: GRK2 binders displacing RNA aptamer, biochemical, validation, human GRK2, bead flow cytometry (AID 488806;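 active = aptamer binding inhibition above 30%, about 3 SD of noise from non-fluorescent compounds; inactive = inhibition at or below 30%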). Conditions: bead-bound GRK2, FAM-aptamer displacement, at 10 µM, stronger effect = higher value.
For assay [5], the target named is AP-2 complex subunit beta (Homo sapiens) (UniProt P63010). The assay can be described thus: inhibitors of arrestin peptide binding to AP2, pilot screen, biochemical, validation set, GST-AP2 beads, flow cytometry (AID 504541;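 active = inhibition above 54%, about 3 SD of non-fluorescent compounds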;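 note: AP2 carries R879A mutation and is captured from E. coli lysate; bead-bound FITC arrestin peptide fluorescence measuring arrestin peptide binding to AP2; 0% = DMSO wells and 100% = excess unlabeled arrestin peptide control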). Conditions: FITC arrestin peptide, at 10 µM, stronger effect = higher value, AP2 beta2 appendage fragment, R879A mutant.
Assay [6] in a line: yeast V-ATPase proton transport modulators, S. cerevisiae, pHLuorin, HTS validation (AID 504600; in the data active = response above about 15%;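 note: plate controls were DMSO for no effect and reference compound for full effect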). The conditions noted are these: S. cerevisiae pHLuorin cytosolic pH, at 10 µM, stronger effect = higher value.
For assay [7], the system named is anti-desmoglein-3 scFv antibody binding to human DSG3. The assay can be described thus: inhibitors of anti-DSG3 scFv binding to DSG3, pilot screen, biochemical, validation compound set, bead-based, flow cytometry (AID 588368;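 active = binding below the plate cutoff, the plate median minus 3 SD, with a reading above zero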;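 note: signal is the median channel fluorescence of bead-bound GFP antibody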). Conditions: Protein G beads, DSG3-Fc, scFv-GFP binding, at 10 µM, stronger effect = lower value.
The nature of assay [8]: inhibitors of fungal efflux pumps CDR1, CDR2, MDR1, pilot screen, validation compound set, multiplex, phenotypic (AID 588506;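 active = efflux inhibition above 0.42, the validation set average plus 4 SD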;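 note: Nile Red retained in cells so higher fluorescence means more efflux inhibition; 0 = negative control wells and 1 = enniatin B 25 µM full block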). The conditions noted are these: S. cerevisiae pump-expressing triplex, Nile Red efflux flow cytometry; at 10 µM; stronger effect = higher value; the pumps come from Candida albicans.
Assay [9] addresses ATP-binding cassette sub-family B member 6 (Homo sapiens) (UniProt Q9NP58). The assay can be described thus: ABCB6 transporter inhibitors, pilot screen, K562-ABCB6 cells, flow cytometry, validation set (AID 588550;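 active = inhibition above the screen-wide mean plus 3 SD, about 51%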;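 note: 0% = DMSO wells and 100% = benzethonium chloride 70 µM positive control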). The conditions noted are these: K562-ABCB6 porphyrin accumulation, 1 h, at 10 µM, stronger effect = higher value.
Assay [10] can be described thus: promoters of myeloid differentiation in arrested cells, primary screen, cell-based, GFP/MAC1 double positive, flow cytometry, validation set (AID 588685;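 active = differentiation response of at least 50%, scaled between solvent and reference control, from cells with both markers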;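 note: compound exposure lasts four days before antibody staining and flow analysis; 0% = DMSO wells and 100% = 5 µM fulvestrant positive control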). Conditions: ER-HoxA9 marrow cells, stronger effect = higher value, normalized: vehicle 0, fulvestrant 100.

For orientation: inhibition means the relative decrease from the control value, in per cent.

Beta-adrenergic receptor kinase 1 (Homo sapiens), sequence (P25098 whole entry, looked up): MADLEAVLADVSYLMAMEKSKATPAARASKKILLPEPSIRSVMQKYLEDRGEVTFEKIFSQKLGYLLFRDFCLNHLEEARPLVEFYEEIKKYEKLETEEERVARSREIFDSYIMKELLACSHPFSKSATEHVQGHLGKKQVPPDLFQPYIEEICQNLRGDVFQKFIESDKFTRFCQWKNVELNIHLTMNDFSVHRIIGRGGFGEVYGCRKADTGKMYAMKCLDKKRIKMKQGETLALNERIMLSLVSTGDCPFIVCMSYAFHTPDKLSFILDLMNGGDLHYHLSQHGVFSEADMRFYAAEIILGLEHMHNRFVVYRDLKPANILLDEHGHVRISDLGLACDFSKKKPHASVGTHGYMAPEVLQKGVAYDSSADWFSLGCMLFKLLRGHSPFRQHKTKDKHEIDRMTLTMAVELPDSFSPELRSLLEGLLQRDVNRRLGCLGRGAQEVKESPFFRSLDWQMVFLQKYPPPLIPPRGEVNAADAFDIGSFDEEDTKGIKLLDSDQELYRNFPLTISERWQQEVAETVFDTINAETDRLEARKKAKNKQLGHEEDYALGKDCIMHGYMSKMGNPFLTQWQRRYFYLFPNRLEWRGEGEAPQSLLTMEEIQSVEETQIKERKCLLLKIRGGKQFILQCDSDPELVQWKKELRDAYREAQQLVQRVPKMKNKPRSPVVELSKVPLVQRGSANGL
AP-2 complex subunit beta (Homo sapiens), sequence (P63010 whole entry, looked up, the tested form may be a part, one chain of several): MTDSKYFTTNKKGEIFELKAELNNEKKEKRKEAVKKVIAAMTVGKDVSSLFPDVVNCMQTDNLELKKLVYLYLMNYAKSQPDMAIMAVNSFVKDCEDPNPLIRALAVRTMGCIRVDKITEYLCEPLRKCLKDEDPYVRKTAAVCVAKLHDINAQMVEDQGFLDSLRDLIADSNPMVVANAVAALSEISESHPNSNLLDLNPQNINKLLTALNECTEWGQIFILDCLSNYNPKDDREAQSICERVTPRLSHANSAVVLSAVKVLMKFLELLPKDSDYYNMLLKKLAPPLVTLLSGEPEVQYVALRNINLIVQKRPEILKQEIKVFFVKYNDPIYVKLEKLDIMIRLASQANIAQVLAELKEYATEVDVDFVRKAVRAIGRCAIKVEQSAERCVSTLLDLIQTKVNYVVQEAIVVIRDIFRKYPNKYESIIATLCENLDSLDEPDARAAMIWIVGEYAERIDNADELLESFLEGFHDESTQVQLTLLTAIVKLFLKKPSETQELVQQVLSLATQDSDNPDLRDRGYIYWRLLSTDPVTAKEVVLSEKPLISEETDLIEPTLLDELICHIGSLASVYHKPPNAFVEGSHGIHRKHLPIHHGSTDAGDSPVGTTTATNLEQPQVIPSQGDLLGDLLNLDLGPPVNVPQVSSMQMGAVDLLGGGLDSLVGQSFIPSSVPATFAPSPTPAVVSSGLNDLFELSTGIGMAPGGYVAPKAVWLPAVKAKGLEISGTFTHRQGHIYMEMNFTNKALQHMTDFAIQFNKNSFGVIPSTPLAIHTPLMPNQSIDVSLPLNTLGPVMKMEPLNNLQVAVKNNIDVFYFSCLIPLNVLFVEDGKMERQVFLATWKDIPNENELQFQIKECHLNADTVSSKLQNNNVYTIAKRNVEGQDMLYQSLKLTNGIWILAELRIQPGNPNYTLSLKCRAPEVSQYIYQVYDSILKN
ATP-binding cassette sub-family B member 6 (Homo sapiens), sequence (Q9NP58 whole entry, looked up): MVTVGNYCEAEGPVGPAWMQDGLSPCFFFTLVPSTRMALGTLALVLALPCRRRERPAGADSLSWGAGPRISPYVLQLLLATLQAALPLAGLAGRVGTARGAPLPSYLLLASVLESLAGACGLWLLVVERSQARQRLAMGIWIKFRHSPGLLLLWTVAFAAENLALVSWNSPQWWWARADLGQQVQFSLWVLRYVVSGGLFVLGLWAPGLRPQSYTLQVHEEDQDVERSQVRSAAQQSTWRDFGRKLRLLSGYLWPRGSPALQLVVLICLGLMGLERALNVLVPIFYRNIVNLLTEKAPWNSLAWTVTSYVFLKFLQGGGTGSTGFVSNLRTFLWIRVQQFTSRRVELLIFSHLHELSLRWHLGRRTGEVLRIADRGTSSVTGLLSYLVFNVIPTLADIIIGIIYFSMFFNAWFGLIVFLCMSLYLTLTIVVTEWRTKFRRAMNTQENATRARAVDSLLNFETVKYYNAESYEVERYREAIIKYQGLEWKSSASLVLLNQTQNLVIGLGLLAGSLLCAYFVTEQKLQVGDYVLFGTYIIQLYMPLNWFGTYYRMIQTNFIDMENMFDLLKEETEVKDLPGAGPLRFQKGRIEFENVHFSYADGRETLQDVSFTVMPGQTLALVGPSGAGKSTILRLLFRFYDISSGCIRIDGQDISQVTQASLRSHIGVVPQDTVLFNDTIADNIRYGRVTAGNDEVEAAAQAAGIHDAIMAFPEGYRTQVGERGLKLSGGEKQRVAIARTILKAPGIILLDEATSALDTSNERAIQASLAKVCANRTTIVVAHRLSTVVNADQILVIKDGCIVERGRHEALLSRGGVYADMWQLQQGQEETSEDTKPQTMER
Integrin beta-1 (Homo sapiens) + Integrin alpha-4 (Homo sapiens), sequence (P05556 whole entry, looked up): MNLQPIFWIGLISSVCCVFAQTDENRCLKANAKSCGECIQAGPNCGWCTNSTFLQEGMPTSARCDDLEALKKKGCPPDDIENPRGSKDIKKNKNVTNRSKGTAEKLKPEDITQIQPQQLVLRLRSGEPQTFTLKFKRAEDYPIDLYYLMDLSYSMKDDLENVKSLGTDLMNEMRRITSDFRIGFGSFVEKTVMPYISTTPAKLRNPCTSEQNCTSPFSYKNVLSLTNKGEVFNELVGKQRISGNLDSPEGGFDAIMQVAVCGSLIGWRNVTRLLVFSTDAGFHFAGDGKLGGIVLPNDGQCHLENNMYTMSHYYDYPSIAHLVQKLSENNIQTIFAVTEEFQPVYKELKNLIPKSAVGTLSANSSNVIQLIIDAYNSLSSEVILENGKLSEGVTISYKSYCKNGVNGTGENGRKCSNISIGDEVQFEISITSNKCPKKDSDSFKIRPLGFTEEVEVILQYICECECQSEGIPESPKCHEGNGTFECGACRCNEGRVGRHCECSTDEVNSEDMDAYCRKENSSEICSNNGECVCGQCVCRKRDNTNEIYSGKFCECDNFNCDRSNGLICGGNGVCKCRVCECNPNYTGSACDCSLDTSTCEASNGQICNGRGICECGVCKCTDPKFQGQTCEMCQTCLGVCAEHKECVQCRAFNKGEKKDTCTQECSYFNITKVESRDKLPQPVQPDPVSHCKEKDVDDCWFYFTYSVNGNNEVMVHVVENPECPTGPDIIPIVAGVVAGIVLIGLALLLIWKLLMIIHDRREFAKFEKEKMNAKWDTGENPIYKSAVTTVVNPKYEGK
Integrin beta-1 (Homo sapiens) + Integrin alpha-4 (Homo sapiens), sequence (P13612 whole entry, looked up): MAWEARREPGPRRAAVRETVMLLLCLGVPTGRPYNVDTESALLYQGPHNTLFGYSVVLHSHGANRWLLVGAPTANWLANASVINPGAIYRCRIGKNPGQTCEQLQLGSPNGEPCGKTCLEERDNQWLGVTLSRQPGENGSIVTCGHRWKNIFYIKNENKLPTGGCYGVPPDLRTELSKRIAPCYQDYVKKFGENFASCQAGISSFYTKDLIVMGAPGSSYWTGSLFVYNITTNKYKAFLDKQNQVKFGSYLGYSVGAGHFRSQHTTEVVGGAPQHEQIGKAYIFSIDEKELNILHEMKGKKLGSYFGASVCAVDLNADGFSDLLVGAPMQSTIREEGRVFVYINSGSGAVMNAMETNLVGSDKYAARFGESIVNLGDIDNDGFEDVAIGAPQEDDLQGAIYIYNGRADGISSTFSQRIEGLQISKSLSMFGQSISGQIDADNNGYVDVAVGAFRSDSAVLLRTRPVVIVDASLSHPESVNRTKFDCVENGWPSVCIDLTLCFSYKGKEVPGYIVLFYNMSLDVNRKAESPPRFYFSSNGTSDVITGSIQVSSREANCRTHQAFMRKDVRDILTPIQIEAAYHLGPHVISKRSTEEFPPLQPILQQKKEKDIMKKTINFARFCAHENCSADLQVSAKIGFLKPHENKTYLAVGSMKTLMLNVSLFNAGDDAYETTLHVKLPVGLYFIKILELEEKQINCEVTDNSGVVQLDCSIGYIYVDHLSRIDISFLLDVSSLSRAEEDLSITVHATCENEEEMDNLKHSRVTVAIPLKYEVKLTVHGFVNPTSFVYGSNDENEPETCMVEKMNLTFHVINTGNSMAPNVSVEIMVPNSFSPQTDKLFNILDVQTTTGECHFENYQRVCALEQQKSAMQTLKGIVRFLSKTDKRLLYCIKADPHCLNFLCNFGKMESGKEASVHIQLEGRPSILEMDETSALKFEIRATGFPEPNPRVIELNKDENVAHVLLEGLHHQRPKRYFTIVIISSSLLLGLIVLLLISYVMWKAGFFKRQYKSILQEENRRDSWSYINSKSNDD

For the compound `O=C(O)C[C@@H](O)C(=O)O`, the double positive events in assay [1] is 56.6%. Besides, the vesicle binding response in [1] is 193% (inactive). Further, the figures for the inhibition in assay [2], in assay [5] and in [9] were 0.69% (inactive), -10.9% (inactive) and 4% (inactive), respectively. The superoxide response (% of plate) in assay [3] was 104% (inactive). In addition, in [4], the aptamer binding inhibition is 2% (inactive). Further, the response in [6] is -4.82% (inactive). For the same compound, in assay [7], the binding (% of control) was 102% (inactive). In addition, the efflux inhibition (fraction of control) in [8] was -0.2 (inactive). Further, the differentiation response in assay [10] is 6.26% (inactive).

In assay [1], `COC(=O)c1[nH]c2ccc(F)cc2c1NC(=O)C1=COCCO1` came in with a double positive events of 55.5%. In addition, in assay [1], the vesicle binding response is 252% (inactive). Besides, the results for the inhibition in assay [2], in [5] and in assay [9] were -3.04% (inactive), 1.47% (inactive) and 7% (inactive), respectively. Also, in [3], the superoxide response (% of plate) is 89.2% (inactive). For the same compound, the aptamer binding inhibition in [4] was 1% (inactive). Further, the response in assay [6] is -2.26% (inactive). Further, in [7], the binding (% of control) is 92.8% (inactive). The efflux inhibition (fraction of control) in assay [8] was -0.01 (inactive). For the same compound, the differentiation response in assay [10] was 45% (inactive).

As for `COc1c2occc2c(OC)c2c(=O)cc(C(F)(F)C(F)(F)F)oc12`, the double positive events in [1] was 50%. Moreover, in assay [1], the vesicle binding response was 156% (inactive). In addition, the inhibition in assay [2] is 3.49% (inactive); in assay [5], -6.1% (inactive); in assay [9] it was 9% (inactive). Also, in assay [3], the superoxide response (% of plate) is 123% (inactive). Moreover, the aptamer binding inhibition in [4] was 2% (inactive). Also, the response in assay [6] is -16% (inactive). Moreover, the binding (% of control) in assay [7] is 103% (inactive). In addition, the efflux inhibition (fraction of control) in [8] was 0.03 (inactive). Moreover, the differentiation response in assay [10] was -16.4% (inactive).

The compound `COc1ccc(C2CNC(=O)C2)cc1OC1CCCC1` (configuration not stated) showed a double positive events in assay [1] of 53.3%. Moreover, the vesicle binding response in [1] is 151% (inactive). Further, the inhibition in assay [2] was -8.64% (inactive); in assay [5] it was 23.8% (inactive); in assay [9] it was 7% (inactive). Also, the superoxide response (% of plate) in assay [3] is 104% (inactive). Further, the aptamer binding inhibition in assay [4] is -6% (inactive). Also, the response in assay [6] was -25.8% (inactive). Further, the binding (% of control) in assay [7] is 105% (inactive). Besides, in assay [8], the efflux inhibition (fraction of control) was -0.12 (inactive). Further, the differentiation response in assay [10] is -3.43% (inactive).

Regarding `Cc1c(CCOC(=O)CC23CC4CC(CC(C)(C4)C2)C3)sc[n+]1Cc1ccc([N+](=O)[O-])cc1`, the double positive events in assay [1] came out at 59%. Further, in assay [1], the vesicle binding response is 208% (inactive). The inhibition in [2] was 8.15% (inactive); in assay [5], -6.04% (inactive); in [9], 6% (inactive). Besides, the superoxide response (% of plate) in assay [3] was 98.4% (inactive). Also, the aptamer binding inhibition in assay [4] is -9% (inactive). In assay [6], the response was 3.23% (inactive). Also, the binding (% of control) in [7] is 108% (inactive). In assay [8], the efflux inhibition (fraction of control) was 1.81 (active). Besides, the differentiation response in assay [10] was 0% (inactive).

`Cc1c(OCC(=O)NC(Cc2c[nH]c3ccc(O)cc23)C(=O)O)ccc2c3c(c(=O)oc12)CCC3` (configuration not stated) had a double positive events in assay [1] of 51.4%. For the same compound, in assay [1], the vesicle binding response was 218% (inactive). Moreover, the inhibition was 6.29% (inactive) in assay [2], 3.65% (inactive) in assay [5] and 11% (inactive) in [9]. In addition, in [3], the superoxide response (% of plate) is 87.9% (inactive). Further, the aptamer binding inhibition in assay [4] is 3% (inactive). For the same compound, the response in assay [6] is 6.27% (inactive). In addition, the binding (% of control) in assay [7] was 101% (inactive). The efflux inhibition (fraction of control) in [8] is -0.5 (inactive). Besides, the differentiation response in assay [10] is -22.8% (inactive).

In the case of `O=C(NCC1CCCCN1)c1cc(OCC(F)(F)F)ccc1OCC(F)(F)F` (configuration not stated), the double positive events in assay [1] came out at 51.3%. For the same compound, the vesicle binding response in assay [1] was 183% (inactive). For the same compound, the results for the inhibition in [2], in [5] and in assay [9] were 1.62% (inactive), -20.4% (inactive) and 14% (inactive), respectively. The superoxide response (% of plate) in [3] was 102% (inactive). Besides, the aptamer binding inhibition in assay [4] is -3% (inactive). Besides, the response in [6] was 0.89% (inactive). Besides, in assay [7], the binding (% of control) is 103% (inactive). For the same compound, the efflux inhibition (fraction of control) in assay [8] is -0.05 (inactive). Besides, in assay [10], the differentiation response was -8.27% (inactive).
